D2 antagonist – antagonists of human D2 dopamine receptor; P14416; HEK293 TREx D2 cells, calcium flux, dopamine EC80; inhibition, % at 10 µM; 2% of 340,000 active; AID 485344; in the data active = inhibition above about 30%; inactive = below that, where a call was filed; also: 0% is about no effect
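Read-out: kinetic calcium fluorescence (1 cycle/s) in inducible HEK293 T-REx D2 cells after an EC80 dopamine addition that followed 180 s compound preincubation. Loss of the dopamine response indicates antagonism.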
D2 ag-1 – activates the human D2 dopamine receptor. P14416. HEK293 T-REx D2 cells, calcium flux agonist mode. activation, % at 2 µM. 0.53% of 340,000 active. AID 485358;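 active = activation over 3 SD above normal in the single-dose calcium agonist read, cut at about 30% in these data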; also: 0% is about no effect
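Tetracycline-induced HEK293 T-REx cells with force-coupled D2 receptor, plated overnight at 30 C, loaded with no-wash calcium dye. After a 10 s baseline, compound was pin-added and calcium flux read kinetically for 180 s; calcium rises flagged agonists.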
D2 PAM-1 – positive allosteric modulators of human D2 dopamine receptor; potentiation, % (no concentration beside the values); DiscoveRx D2 beta-arrestin cells, luminescence, 90 min; 100% = 57 uM dopamine signal; P14416; 0.23% of 360,000 active; in the data active = potentiation above about 50%; inconclusive = mostly about 30% to 49%
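D2 cells co-treated with compound plus 50 nM dopamine (EC20) for 90 min at 37 deg C to detect potentiation. Beta-arrestin recruitment was read as enzyme-fragment luminescence after 1 h at ambient temperature. Full response was set by 57 uM dopamine.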
D2 PAM-2 – positive allosteric modulators of human D2 dopamine receptor; potentiation, % at 10 µM; HEK293 T-REx D2, calcium flux, EC20 dopamine potentiation; 0.34% of 340,000 active;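 active = potentiation over 3 SD above the plate norm, cut at about 30% in these data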; also: 0% is about no effect
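Using a no-wash calcium dye in inducible, force-coupled HEK293 Trex cells expressing D2, we tracked fluorescence each second for 180 s after compound, then for 180 s after EC20 dopamine to detect augmented signalling.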
D2 ag-2 – activates the human D2 dopamine receptor; P14416; DiscoveRx PathHunter D2 beta-arrestin, luminescence, 90 min; 100% = 57 uM dopamine signal; activation, % (test concentration not listed); AID 624465; 0.084% of 360,000 active; in the data active = activation above about 40%; inconclusive = between about 15% and that limit
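Agonist mode: compounds alone added to overnight-plated D2 PathHunter cells for 90 min at 37 C, with 57 uM final dopamine (EC100) defining full response. Beta-arrestin recruitment detected by chemiluminescent reagent, read after 1 h at ambient temperature.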
D3 ag – activates human D3 dopamine receptor beta-arrestin recruitment; Potency, µM (highest dose often 76.9 µM), without a hit: at the top dose activation, most hits filed as activators; 4% of 2,300 active; shares compounds with D2 ag-1; AID 720506; DiscoveRx D3 beta-arrestin cells, luminescence, 90 min;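 also: potency is read from the fitted curve at half-maximal effect; 100% = dopamine control response; nearly all actives have a fitted effect of over 70% in size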
Target sequence (P35462 whole entry, looked up): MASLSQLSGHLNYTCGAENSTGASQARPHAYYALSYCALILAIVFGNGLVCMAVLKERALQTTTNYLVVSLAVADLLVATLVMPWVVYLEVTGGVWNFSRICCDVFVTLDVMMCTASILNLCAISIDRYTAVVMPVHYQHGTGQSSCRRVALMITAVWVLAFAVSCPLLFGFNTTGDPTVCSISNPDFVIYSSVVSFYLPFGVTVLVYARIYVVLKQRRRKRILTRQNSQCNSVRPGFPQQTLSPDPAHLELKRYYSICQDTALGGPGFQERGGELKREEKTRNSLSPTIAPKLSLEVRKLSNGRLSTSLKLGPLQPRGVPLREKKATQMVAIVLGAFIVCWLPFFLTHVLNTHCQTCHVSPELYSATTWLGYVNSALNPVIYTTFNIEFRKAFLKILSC
D2 ag-3 – activates human D2 dopamine receptor in D3 counterscreen; DiscoveRx PathHunter D2 beta-arrestin, luminescence, 90 min; response scale: percent relative to full dopamine signal; shares compounds with D2 ag-1; Potency, µM (titrated, usually from 76.9 µM), inactives show at the top dose activation, hits mostly activators; 5.9% of 2,300 active; also: potency is read from the fitted curve at half-maximal effect; % of control where 0% means no effect; nearly all actives have a fitted effect of over 70% in size
Active calls of the source: *; ? = inconclusive; · = no result given; ! = not active in a repeat. Only some compounds are listed: those with a hit (about 2.4% of all), similar ones and a draw of the others. Unless noted, calls follow the shape of the dose curve; as a rule, active = well fitted activation curve with a large enough effect; inconclusive = small, poorly fitted or top-dose-only effect; inactive = flat fitted curve, though single readings scatter.

SMILES	D2 antagonist	D2 ag-1	D2 PAM-1	D2 PAM-2	D2 ag-2	D3 ag	D2 ag-3
COc1ccc(-c2cc(=O)c3cc(C)ccc3[nH]2)cc1	14	0	-21	-9	-4	·	·
O=C(c1cccs1)N1CCN(CCCc2ccccc2)CC1	59*	36*	-10	-13	2	15%	9%
CC(=O)Nc1ccc(NC(=O)Cn2cc3c(n2)CCCCC3)cc1	·	-1	·	-1	·	·	·
CCC(C)N(NC(C)=O)c1nc(Cl)nc(NC(C)(C)C)n1 (stereo not drawn)	11	80*	3	-24	-1	-1%	-3%
COC(=O)N(C)C[C@@H]1OCc2ccccc2-c2c(n(C)c3ccccc23)C(=O)N([C@H](C)CO)C[C@@H]1C	·	·	-5	·	-5	·	·
CN(C)c1ccc(C#Cc2ccc3cc(CCO)oc(=O)c3c2)cc1	-12	-1	-5	-4	-1	12%	3%
CC(OC(=O)c1ccc(-n2cnnn2)cc1)C(=O)Nc1ccccc1[N+](=O)[O-] (stereo not drawn)	16	0	23	10	2	11%	25%
CN(Cc1cnn(C)c1)C(=O)C1CCC(=O)N(Cc2cccc(C(F)(F)F)c2)C1 (stereo not drawn)	·	·	10	·	-2	·	·
CCCn1c(N)c(C(c2ccc(OC)cc2)N2CCN(c3ccccc3)CC2)c(=O)[nH]c1=O (stereo not drawn)	3	43*	-9	-10	7	-8%	7%
CNC(C)C(=O)NC(C(=O)N1CCCC1C(=O)NNc1ccccc1)C(C)C (stereo not drawn)	-8	1	-10	-5	-4	-6%	-6%
Cc1c2c(nc3c(C)cccc13)OC(C)C2 (stereo not drawn)	26	23	0	5	0	4%	12%
CCc1nnc2c(Nc3cc(OC)c(Cl)cc3OC)nc3ccccc3n12	·	1	·	-17	·	·	·
CCC(C)(C)C1CCC2(CC1)NC(=O)N(CC(=O)N(C)Cc1ccc3c(c1)OCCO3)C2=O (stereo not drawn)	9	0	0	-4	7	1%	7%
O=c1c2cnn(-c3ccccc3)c2ncn1CCc1ccccc1	6	65*	9	-19	0	-3%	-2%
Cc1ccc(NC(=O)c2cccc(N3C(=O)C4C5C=CC(C5)C4C3=O)c2)cc1C (stereo not drawn)	5	2	-4	5	7	·	·
O=S(=O)(c1ccc(OCC(O)CN2CCN(c3ccc(F)cc3)CC2)cc1)N1CCOCC1 (stereo not drawn)	67*	76*	-10	-17	13	8%	?
O=C(NCC(=O)N1CCN(Cc2ccccc2)CC1)c1cccs1	·	·	-1	·	7	·	·
CCN1C(=O)[C@H]2[C@@H](c3ccc(C)cc3)N3C(=O)N(c4ccc(C)cc4)C(=O)[C@@]3(Cc3ccc(Cl)cc3)[C@H]2C1=O	-18	45*	2	-11	-3	-10%	-4%
COc1cc(/C=C/C(=O)OCC(=O)Nc2cc(C)c(C)cc2[N+](=O)[O-])ccc1O	22	-1	-8	9	0	-4%	-2%
CCOc1ccc(NC(=O)CC2C(=O)NCCN2C(=O)Nc2ccccc2)cc1 (stereo not drawn)	13	3	-7	-15	-1	-4%	-5%
O=C(CSc1cn(CCNC(=O)c2cccc(C(F)(F)F)c2)c2ccccc12)Nc1ccc2c(c1)OCCO2	·	1	·	3	·	·	·
Cc1ccc(CN2CCN(C(=O)CC(C)C)CC2)cc1	·	·	7	·	9	2%	10%
CCCc1cc(=O)[nH]c(SCC(=O)N2c3ccccc3CC2C)n1 (stereo not drawn)	·	·	10	·	2	·	·
COc1ccc(CCn2c(C3CCCCC3)nc3c(c(=O)c4ccccc4n3C)c2=O)cc1	18	10	-8	-7	-4	·	·
CC(C)c1ccc(NC(=O)CCNS(=O)(=O)c2cccc3nonc23)cc1	8	0	-4	1	-1	·	·
SMILES	D2 antagonist	D2 ag-1	D2 PAM-1	D2 PAM-2	D2 ag-2	D3 ag	D2 ag-3
COc1ccc(CN2CCN(C(=O)c3ccc(S(=O)(=O)N4CCCCCC4)cc3)CC2)cc1	·	·	-4	·	-1	6%	14%
Cc1ccc(S(=O)(=O)N2CCN(Cc3nc4ccc(C)cc4o3)CC2)c(C)c1	·	0	·	-2	·	·	·
O=C(NC(=S)N1CCN(Cc2ccccc2)CC1)c1ccco1	20	70*	-3	-4	5	-1%	0%
Nc1ccc(N2CCN(CCCCN3C(=O)C4CCCN4C3=O)CC2)cc1 (stereo not drawn)	42*	63*	-16	-17	6	23%	15%
O=C(Nc1ccccc1C(F)(F)F)N1CCN(c2ccccn2)CC1	19	50*	-1	-16	-5	0%	5%
COc1cc(-c2n[nH]c(=S)n2/N=C/c2cccn2C)cc(OC)c1OC	-28	13	-11	13	-6	25%	-16%
CCOC(=O)C1(CCOC)CCN(Cc2cccc(OCc3ccccc3)c2)CC1	37*	63*	-4	-20	1	0%	25%
O=C(O)c1ccc(/C=N/n2cc(-c3ccccc3)[nH]c2=S)cc1	-3	-1	-18	-5	-6	·	·
O=C(CSc1ncnc2scc(-c3ccccc3)c12)N1CCN(Cc2ccc3c(c2)OCO3)CC1	70*	74*	15	-23	?	10%	?
CCS(=O)(=O)N1CCC(C(=O)NCCCN2CCN(c3ccccc3F)CC2)CC1	86*	69*	18	-18	?	?	?
Cc1cccc(NC(=O)N2CCc3ccccc3C2)c1C	5	26	-5	-6	-6	-13%	0%
O=C(c1ccco1)N1CCN(CC2CC3C=CC2C3)CC1 (stereo not drawn)	84*	24	?	·	42*	?	?
CCn1c(=O)cc(OCC(=O)Nc2ccccc2Cl)c2ccccc21	·	1	·	-5	·	·	·
COc1ccc(-c2c(C#Cc3ccsc3)c3cc(-c4ccc5c(c4)OCO5)ccc3n2C)cc1	4	1	-3	-1	-1	0%	-1%
Cc1cc(Cl)ccc1Oc1ncc(CN2CCN(c3ccccc3)CC2)s1	84*	65*	17	-27	?	?	32µM*
O=C(NCc1ccccc1Cl)c1nnc(Cc2ccc(Cl)cc2)o1	·	0	·	-3	·	·	·
COc1ccc(S(=O)(=O)N2CCC(N3CCN(Cc4ccccc4)CC3)CC2)cc1	74*	77*	-2	-20	14	-9%	27%
Cc1cc(C2=NNC(=NCCc3ccccc3)SC2)c(C)n1CC1CCCO1 (stereo not drawn)	22	22	-17	-20	4	-11%	-1%

Bioassay records (PubChem BioAssay)
